# Compound activity from PubChem BioAssay.
# FMDV antiviral = blocks foot and mouth disease virus; FMDV antiviral cell-based qHTS; Potency, µM (titrated, usually from 57.9 µM), actives largely listed as inhibitors; 410,000 tested, 1.2% active; AID 1159524; calls by dose curve; tested in HEK293T cells; note: read-out not given here; nearly all actives have a fitted effect of over 45% in size
# HCMV inh = blocks human cytomegalovirus replication; HFF cells, HCMV-luciferase reporter, 72 h; hits give low values; activity change, negative = inhibition, % at 57.5 µM; 410,000 tested, 4.5% active; AID 1259415; in the data active = activity change below about -60%; inconclusive = no clear call, values can overlap the other calls; inactive = above about -39%
#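 Human foreskin fibroblasts infected with luciferase-reporter HCMV at MOI 1 PFU/cell, compounds at two doses. Luciferase measured 72 h post infection; normalized to buffer-only basal and Salinomycin (10uM) controls.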
# VACV mCherry inh = vaccinia inhibition (mCherry reporter); Vaccinia virus mCherry reporter infection, fluorescence; Potency, µM (highest dose often 36.5 µM), usual class: inhibitors; 310,000 tested, 0.63% active; AID 720579; calls by dose curve; tested in A549 cells; note: nearly all actives have a fitted effect of over 35% in size
# HCV inh = HCV inhibition; Huh7.5.1 HCVcc-Cre infection, luciferase reporter, 44 h; Potency, µM (top dose mostly 41.8 µM), usual class: inhibitors; 340,000 tested, 3.4% active; AID 651820
#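 After 44 h co-culture of compound, cells and HCVcc-Cre (~0.5 moi), substrate is added for 15 min at room temperature and luciferase measured over 15 sec. Cells were seeded at 1,000/well and pre-cultured 4 h.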
# VACV Venus inh = vaccinia inhibition (Venus reporter); 330,000 tested, 0.46% active; Vaccinia virus Venus reporter expression, fluorescence; AID 720580; Potency, µM (titrated, usually from 36.5 µM), actives largely listed as inhibitors; calls by dose curve; tested in A549 cells; note: nearly all actives have a fitted effect of over 30% in size
# Sm TGR inh = S. mansoni TGR enzyme inhibition | AID 485364 | 360,000 tested, 3% active | Potency, µM (doses to about 114 µM), most hits filed as inhibitors | purified TGR, DTNB reduction, TNB absorbance 405 nm | Q962Y6; note: nearly all actives have a fitted effect of over 60% in size
#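 TGR 20 nM + NADPH 100 uM (dispensed conc.), cpd preinc 15 min RT; start with NADPH (500 uM addition) then DTNB (15 mM addition). Kinetic TNB absorbance, 405 nm filter. Four-parameter Hill fit across titration.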
# Numbers stand for hits; – = inactive; ? = inconclusive; · = no result given; ! = repeats disagree; [ ] = another dose, or the depositor's remark. The list is not random: actives were taken first. Their share in the collection is about 9.3%. Unless noted, calls come from the whole dose curve; as a rule, active = well fitted curve in the direction sought with a large enough effect; inconclusive = small, poorly fitted or top-dose-only effect, or another doubt; inactive = no such curve, though single readings can be large; an effect the other way counts as inactive or inconclusive.
SMILES,FMDV antiviral,HCMV inh,VACV mCherry inh,HCV inh,VACV Venus inh,Sm TGR inh
CN(C)c1ccc(C(=S)N2CCN(C(=S)Nc3cccc4ccccc34)CC2)cc1,–,?,–,?,–,–
COc1ccc(C(=O)COC(=O)c2cc([N+](=O)[O-])ccc2N2CCOCC2)c(OC)c1,–,–,–,1µM,–,–
COc1ccc(-c2nnn(Cc3ccccc3F)n2)cc1,–,–,–[1.46 µM],11.2µM,–,–
O=C(c1ccc(CS(=O)(=O)c2ccc(Br)cc2)o1)N1CCN(c2ncccn2)CC1,–,–,–,–,–,50µM
COc1ccc2ccccc2c1C1CC(=O)N2CN(Cc3ccco3)CSC2=C1C#N (centres undefined),–,–,?,–,–,5.62µM
CCN(CC)CCCOC(=O)C(c1ccccc1)c1ccccc1,–,–,–,0.562µM,–,–
O=C(Cc1cc(=O)[nH][nH]1)N/N=C/c1ccccc1Cl,–,–,–,–,–,–
COc1ccc(-c2noc(-c3ccccc3C(=O)NCc3ccco3)n2)cc1,–,–,·,–,–,–
COc1ccccc1CN(C)C(=O)CN1CCN(CC(=O)Nc2ccccc2Cl)CC1,–,–,–,–,–,–
CCCCC(=O)OCC(=O)N1N=C(c2c[nH]c3ccccc23)C(O)C1c1ccc(OC)cc1 (centres undefined),–,-60.8,·,?,·,–
CCCCNC(=O)c1onc(CSc2ccccc2)c1C(=O)NCCCC,–,–,–,–,–,–
COc1ccc(CNC(=O)CCCc2nnc3n(C(C)C)c(=O)c4sccc4n23)cc1,–,–,–,·,–,–
O=C(O)c1ccc2nc(CO)[nH]c2c1,–,–,–,–,–,–
Nc1ncn(-c2ncc(C(F)(F)F)cc2Cl)n1,–,–,–,–,–,–
Cc1c(C(=O)OCc2ccccc2)[nH]c2c1C(=O)CC(c1ccc(Cl)cc1)C2 (centres undefined),–,-69,–[7.34 µM],·,–[7.34 µM],–
CC(C)C(=O)N1CCN(c2ccc(NC(=O)c3cccs3)cc2Cl)CC1,?,-85.5,·,10µM,·,–
Oc1c(Cl)cc(Cl)c2cccnc12,?,-99,–,–,?,16µM
CN(C)c1ccc(CN(C(=O)C2COc3ccccc3O2)C2CCS(=O)(=O)C2)cc1 (centres undefined),–,–,–,·,–,20µM
COc1ccc(/C=N/Nc2ccc(C(=O)O)cc2)cc1Br,22.4µM,–,–,–,–,–
CCCCN(C(C)=O)c1ccc(S(=O)(=O)NC2=NCCCCC2)cc1NC(C)=O,–,–,·,–,·,·
CC(C)(C)c1ccc(-c2noc(CCC(=O)Nc3cccc(Cl)c3)n2)cc1,–,-89.4,–,·,–,–
Cc1c(Cl)cccc1Nc1nc(N)nc(CSc2ncccn2)n1,–,-94,·,–,·,–
CCOc1ccc(CCNC(=O)/C=C/c2ccco2)cc1OCC,–,–,·,?,·,6.3µM
CCCCNC(=S)Nc1cccc2cnccc12,–,–,–,10µM,–,?
c1cn2c(NC3CCCCC3)c(-c3ccc(SC4CCCCC4)cc3)nc2cn1,–,–,–,–,?,–
SMILES,FMDV antiviral,HCMV inh,VACV mCherry inh,HCV inh,VACV Venus inh,Sm TGR inh
COCC1CCCN(C(=O)c2cc(COc3cccc4cccnc34)on2)C1 (centres undefined),–,–,–,?,–,–
CN1CCN(C(=O)c2cccc(S(=O)(=O)N3CCCC3)c2)CC1,–,–,·,–,·,–
Cc1cccc(C)c1NC(=O)C(c1ccccc1F)n1c(=O)c(-c2ccccc2)nc2ccccc21 (centres undefined),–,–,–,·,–,·
CC(=O)NC(C)c1cc(Cl)c2cccnc2c1O (centres undefined),–,-96,·,·,·,–
O=C(c1cc(COc2ccc3ncccc3c2)on1)N1CCCC(O)C1 (centres undefined),–,-63,–,?,–,–
Cc1cc(CN(C)C(=O)c2cc(COc3ccc4ncccc4c3)on2)on1,?,-80,–,2.8µM,–,32µM
CC(Nc1ccccc1N1CCCCC1)C(=O)N1CCc2ccccc21 (centres undefined),?,-69.9,–,–,–,–
